From paper PMC10726135, “HNF4α isoforms regulate the circadian balance between carbohydrate and lipid metabolism in the liver” come the findings set out here.

Whole data set: some 18,000 sequences, median “log2 normalized intensity” near 0.36, cut for the highest 2% near 7.3. This is one part of a sample in which the highest values are shown more often than they occur.

The assay has as its target T1, HNF4alpha8 (COS-7 nuclear extract) (Homo sapiens, UniProt P41235-5 1-452).
T1 sequence: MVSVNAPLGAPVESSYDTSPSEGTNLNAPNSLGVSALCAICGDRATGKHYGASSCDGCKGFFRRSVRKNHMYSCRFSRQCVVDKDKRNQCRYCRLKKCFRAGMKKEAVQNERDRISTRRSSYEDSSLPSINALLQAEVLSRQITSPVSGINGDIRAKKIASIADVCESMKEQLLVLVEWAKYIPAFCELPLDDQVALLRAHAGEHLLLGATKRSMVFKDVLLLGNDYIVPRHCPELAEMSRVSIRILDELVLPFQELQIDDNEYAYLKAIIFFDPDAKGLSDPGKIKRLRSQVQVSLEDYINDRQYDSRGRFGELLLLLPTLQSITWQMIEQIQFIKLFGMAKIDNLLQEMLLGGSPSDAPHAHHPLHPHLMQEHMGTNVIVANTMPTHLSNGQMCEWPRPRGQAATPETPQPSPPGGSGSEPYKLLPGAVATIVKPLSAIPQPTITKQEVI
Description: protein-binding microarray; COS-7 nuclear extract on double-stranded Agilent 4x180k PBM; binding buffer, salt, pH and temperature not given in the material; high values mean tight binding. The note with it: chain copies: 2; label: 3' end of strand 1 on the slide; dsDNA, one strand shown. The method, boiled down:
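A custom Agilent SurePrint G3 4x180k array, spotted in quadruplicate with ~44,000 test sequences as ~60-nt oligonucleotides made double-stranded, was incubated with nuclear extracts. The extracts came from COS-7 cells transiently transfected by CaPO4 with a human HNF4α isoform expression vector. Bound HNF4α was imaged on an Agilent G2565CA scanner at 2-µm resolution, and the binding signal was taken as Agilent software's background-corrected, normalized gProcessedSignal.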
Consider “TTGTGGCAGTGAGAACAGGTTCATTCTTTAGCCTAGGGAGATTAGAGTATCGGTCGA”, for which the binding signal stood at 0.687 log2 normalized intensity. Consider “GCAGTTCCTGATCTTTGACCTGGAGCATGAGCCTAGGGAGATTAGAGTATCGGTCGA”, for which the binding signal was 5.34 log2 normalized intensity. For the sequence “TGGACTTTGATCCTGATGACTGCAGAGCTTGCCTAGGGAGATTAGAGTATCGGTCGA”, the binding signal was 6.16 log2 normalized intensity. The same measure for “GTTTACTCATGTGGTCCTAAGACTGACCTTGCCTAGGGAGATTAGAGTATCGGTCGA”: 4.61 log2 normalized intensity. The same measure for “AAGCAAACAAAACACGGACTTTGAAGCTCCGCCTAGGGAGATTAGAGTATCGGTCGA”: 3 log2 normalized intensity; for “TTTTCAATCTTATTTTTACTATGTGGCATTGCCTAGGGAGATTAGAGTATCGGTCGA”: 1.35 log2 normalized intensity. On to “GAATTTGGACTTTGCACTAAAAGCCATGAGGCCTAGGGAGATTAGAGTATCGGTCGA”, for which the binding signal stood at 6.28 log2 normalized intensity. The same measure for “CTTATCAGCAGCTGGGGTGACTGATTGGAGGCCTAGGGAGATTAGAGTATCGGTCGA”: 0.845 log2 normalized intensity; for “GTGTTTAATGTTTTCATTCTGATTTGCACAGCCTAGGGAGATTAGAGTATCGGTCGA”: 0.934 log2 normalized intensity; for “TGCAGCCCTGCCACTCTTTTTTAGACTTTGGCCTAGGGAGATTAGAGTATCGGTCGA”: 4.39 log2 normalized intensity.

Consider “ATGAAGCAAGAGTCCAAATTCCTAGCCCTCGCCTAGGGAGATTAGAGTATCGGTCGA”, for which the binding signal was found to be 2.14 log2 normalized intensity. For “TAACTCCTTTGTGTGAATCGACCTTTAGCAGCCTAGGGAGATTAGAGTATCGGTCGA”, the binding signal is 6.42 log2 normalized intensity. In the case of “CCAATTATTGCGAGTTTAGGAGGGTTCCTGGCCTAGGGAGATTAGAGTATCGGTCGA”, the binding signal worked out at -0.0269 log2 normalized intensity.

Take “CTCGGCATCATGCCCTTTGGCCCCCAGAGCGCCTAGGGAGATTAGAGTATCGGTCGA”: the binding signal was 7.18 log2 normalized intensity. The same measure for “ATGTGGGGCGTGTGTTAGACTTTGGACCTGGCCTAGGGAGATTAGAGTATCGGTCGA”: 9.77 log2 normalized intensity; for “TACTTTGCTTCCAAGTTATGCAGACCTTTGGCCTAGGGAGATTAGAGTATCGGTCGA”: 2.66 log2 normalized intensity; for “GAGGCTTTGAGTCATTGAGGCTTTGCCTTAGCCTAGGGAGATTAGAGTATCGGTCGA”: -0.699 log2 normalized intensity. Take “TATACATTTTCCCACTTGTATGTCCAAGGGGCCTAGGGAGATTAGAGTATCGGTCGA”: the binding signal was 1.25 log2 normalized intensity. “TCTTGTGGTAATCTCTTTTGTGTTAGAGGGGCCTAGGGAGATTAGAGTATCGGTCGA”: the binding signal was 1.02 log2 normalized intensity. The same measure for “ATGGAGCTGGAGGGCAAAGGTCAGAGGCTGGCCTAGGGAGATTAGAGTATCGGTCGA”: 6.88 log2 normalized intensity; for “CTTTGACACAGGCGACCTTCGCTCGGCTCGGCCTAGGGAGATTAGAGTATCGGTCGA”: 4.27 log2 normalized intensity; for “CCACTGCGACCTTTGCCCTCCCTAAATCCAGCCTAGGGAGATTAGAGTATCGGTCGA”: 7.84 log2 normalized intensity. For the sequence “GTCCATCACCTGGCTCTGAAAAACAAAATGGCCTAGGGAGATTAGAGTATCGGTCGA”, the binding signal is -0.567 log2 normalized intensity. “TTCCTTATCTGGAATTCCTCCTCCTGTTTGGCCTAGGGAGATTAGAGTATCGGTCGA”: the binding signal came to 0.85 log2 normalized intensity. Take “GCAGTGAGGGTGGGTTCAAAGGTCAGAAAAGCCTAGGGAGATTAGAGTATCGGTCGA”: the binding signal is 8.97 log2 normalized intensity. For the sequence “GAGTCCAAACTGGGACCTGTGACACTCTGCGCCTAGGGAGATTAGAGTATCGGTCGA”, the binding signal is 0.644 log2 normalized intensity. The same measure for “ATTCTCTTATCTACTTTAAGATTTGACCCTGCCTAGGGAGATTAGAGTATCGGTCGA”: 5.76 log2 normalized intensity. The same measure for “GCCTTATTATCTGCTTTTATGACCTTTGACGCCTAGGGAGATTAGAGTATCGGTCGA”: 8.05 log2 normalized intensity; for “GTCTCTCAGGCACAGCTCGACCTTTGACCTGCCTAGGGAGATTAGAGTATCGGTCGA”: 10 log2 normalized intensity.

With “CCTGTCTGACAGGATGAATTTATTGCCCTCGCCTAGGGAGATTAGAGTATCGGTCGA”, the binding signal came out at 3.21 log2 normalized intensity. For “ATTGGCCCTTTGACCTTTAATCAAGGGCTGGCCTAGGGAGATTAGAGTATCGGTCGA”, the binding signal was determined as 5.91 log2 normalized intensity. With “TCTTCAGGCTGGGGCCCCATCGACCTTTGCGCCTAGGGAGATTAGAGTATCGGTCGA”, the binding signal turned out to be 7.4 log2 normalized intensity.

With “AAGTGACCCTGGTCTTTGCCCTTTCCTAGAGCCTAGGGAGATTAGAGTATCGGTCGA”, the binding signal came out at 3.98 log2 normalized intensity.

With “GGCAGGGCCAGATAAAGCAGGTTGTACCTTGCCTAGGGAGATTAGAGTATCGGTCGA”, the binding signal amounted to 3.15 log2 normalized intensity.

Turning to “AAAGCTGGCTGGCGGCTAGTGTACAGGTGAGCCTAGGGAGATTAGAGTATCGGTCGA”, the binding signal worked out at 0.565 log2 normalized intensity. With “AGGCCAAACAAAAATATGGACTTTGGAATTGCCTAGGGAGATTAGAGTATCGGTCGA”, the binding signal was determined as 8.4 log2 normalized intensity. For “CCCTTTAGTGCCTGGATCTTGGAACAGGTCGCCTAGGGAGATTAGAGTATCGGTCGA”, the binding signal was 1.97 log2 normalized intensity. The same measure for “CCACTGGTGTAAGCTCTGGAGTCCAAAGGTGCCTAGGGAGATTAGAGTATCGGTCGA”: 4.54 log2 normalized intensity. Regarding “GGCGAGTGTGCAATTAGAGCAAAGGTTACTGCCTAGGGAGATTAGAGTATCGGTCGA”, the binding signal stood at 3.57 log2 normalized intensity. For “ACAGGAGATCAGATGGGGTGAACTTTGGACGCCTAGGGAGATTAGAGTATCGGTCGA”, the binding signal amounted to 9.11 log2 normalized intensity.

For “CCCATCCCAGAGGTCAAACTATCTGAGGTGGCCTAGGGAGATTAGAGTATCGGTCGA”, the binding signal worked out at 1.93 log2 normalized intensity. “AAATGAAGTGGTATCCTGCAGTCAGTCTGAGCCTAGGGAGATTAGAGTATCGGTCGA”: the binding signal is -0.508 log2 normalized intensity.

As to “CTCCACTTGGGTATCAGATAGTCCAATGTCGCCTAGGGAGATTAGAGTATCGGTCGA”, the binding signal was determined as 2.52 log2 normalized intensity. Take “TGAACTTTGAACACCTCTTCTTTCTTCTCTGCCTAGGGAGATTAGAGTATCGGTCGA”: the binding signal worked out at 4.71 log2 normalized intensity. Take “CAGGTGGGAGGGGTGGACTTTGGCTTTTCCGCCTAGGGAGATTAGAGTATCGGTCGA”: the binding signal turned out to be 6.31 log2 normalized intensity. On to “AGGTCAGGGAGTAGGTTTGATTTGTGAAAGGCCTAGGGAGATTAGAGTATCGGTCGA”, for which the binding signal amounted to 1.03 log2 normalized intensity. Regarding “CCTCAGTGTGGGACTTTGGTCTGCTGAGTCGCCTAGGGAGATTAGAGTATCGGTCGA”, the binding signal came to 3.95 log2 normalized intensity.

Consider “GACCATCACCACTTCAAGCTTGGTATGCTTGCCTAGGGAGATTAGAGTATCGGTCGA”, for which the binding signal was -0.696 log2 normalized intensity. Turning to “GGGTCATGCTGGTCTCCTTGCCCCACCCCCGCCTAGGGAGATTAGAGTATCGGTCGA”, the binding signal was 5.73 log2 normalized intensity.
